Test systems include SR leukemia; RPMI-8226 leukemia; OVCAR-8 ovarian; OVCAR-5 ovarian; OVCAR-4 ovarian; SK-OV-3 ovarian; IGROV1 ovarian; OVCAR-3 ovarian; HS 578T breast; NCI/ADR-RES ovarian.
What all share (experiment): NCI-60 one-dose screen, 48 h (100 = growth as untreated, 0 = no growth, -100 = all killed)
Holding throughout (details): 10 µM unless noted

The panel holds about 83,000 compounds, 20% with a hit somewhere; the sample as a whole holds those more often.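 Testing used 96-well plates and a 48-hour single-concentration exposure. Example: -40 means 40% of the starting cells died.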 Unmarked numbers belong to inactive results. Calls of active or inactive are those of the source. The calls were made as follows: active = growth percent below 10; inactive = the rest.

For the molecule `NC1N=C(SCC(=O)N2CCN(c3cc4c(cc3F)c(=O)c(C(=O)O)cn4C3CC3)CC2)NC(=O)/C1=C/c1ccc(Cl)cc1` (stereo not given), the growth in the experiment on SR leukemia is 110%; in the experiment on RPMI-8226 leukemia, 101%; with OVCAR-8 ovarian, 102%; in the experiment with OVCAR-5 ovarian, 104%; in the experiment on OVCAR-4 ovarian, 99.5%; in the experiment with SK-OV-3 ovarian, 114%. The growth in the experiment with IGROV1 ovarian is 104%; with OVCAR-3 ovarian, 109%; in the experiment on HS 578T breast, 106%; in the experiment with NCI/ADR-RES ovarian, 105%.
In the case of `CCOC(=O)c1c(/N=C2\SC(=O)/C(=C\C(=O)OC)N2NC)sc2c1CCN(C(=O)OCC)C2`, the growth is 103% in the experiment on SR leukemia; 95.3% in the experiment with RPMI-8226 leukemia; 103% in the experiment on OVCAR-8 ovarian; 102% in the experiment with OVCAR-5 ovarian; 99.1% in the experiment on OVCAR-4 ovarian; 109% in the experiment with SK-OV-3 ovarian. Further, the growth in the experiment on IGROV1 ovarian was 102%; with OVCAR-3 ovarian, 106%; in the experiment with HS 578T breast, 103%; in the experiment on NCI/ADR-RES ovarian, 103%.
On to `CC(=O)Nc1ccc(/C=C/C(=O)c2ccccc2)cc1`, for which the growth with SR leukemia is 3.34% (active); with RPMI-8226 leukemia, -8.05% (active); in the experiment on OVCAR-8 ovarian, 98.4%; in the experiment with OVCAR-5 ovarian, 113%; in the experiment with OVCAR-4 ovarian, 106%; with SK-OV-3 ovarian, 101%. In addition, the growth in the experiment with IGROV1 ovarian is 43%; in the experiment with OVCAR-3 ovarian, 57.6%; in the experiment with HS 578T breast, 81.7%; in the experiment with NCI/ADR-RES ovarian, 103%.
Consider `C=CCn1c2ccccc2c2c3c(c4c5ccccc5n(CC=C)c4c21)C(=O)N(O)C3=O`, for which the growth in the experiment on SR leukemia is 7.52% (active); with RPMI-8226 leukemia, 24.4%; in the experiment on OVCAR-8 ovarian, 22.9%; in the experiment with OVCAR-5 ovarian it was 86.4%; in the experiment on OVCAR-4 ovarian, 45.8%; in the experiment with SK-OV-3 ovarian it was 33.9%. In addition, the growth was -15.6% (active) with IGROV1 ovarian, 33.2% in the experiment on OVCAR-3 ovarian, 77.2% with HS 578T breast and 2.91% (active) in the experiment with NCI/ADR-RES ovarian.
For the molecule `O=C(CSC1CCc2ccccc21)N/N=C/c1ccccc1O` (stereo not given), the growth in the experiment on SR leukemia was 17.7%; in the experiment on RPMI-8226 leukemia, 71.5%; in the experiment with OVCAR-8 ovarian, 57.3%; in the experiment with OVCAR-5 ovarian, 78.1%; in the experiment on OVCAR-4 ovarian, 38.1%; with SK-OV-3 ovarian, 50%. The growth with IGROV1 ovarian is 27.4%; in the experiment on OVCAR-3 ovarian, 20.6%; with HS 578T breast, 84.9%; in the experiment on NCI/ADR-RES ovarian it was 24.1%.
For `CCOC(=O)/C(C#N)=C1/C(=O)Nc2ccccc21`, the growth is 149% in the experiment on SR leukemia; 111% in the experiment with RPMI-8226 leukemia; 108% in the experiment on OVCAR-8 ovarian; 104% with OVCAR-5 ovarian; 114% with OVCAR-4 ovarian; 117% in the experiment with SK-OV-3 ovarian. The growth in the experiment with IGROV1 ovarian is 109%; in the experiment with OVCAR-3 ovarian, 134%; in the experiment with HS 578T breast, 121%; in the experiment with NCI/ADR-RES ovarian it was 112%.
For `COc1ccc(C(=O)N2NC(=O)/C(=C/c3ccc(F)cc3)N=C2c2ccccc2)cc1`, the growth was 51.5% with SR leukemia; 70.3% with RPMI-8226 leukemia; 97.4% with OVCAR-8 ovarian; 95.9% in the experiment on OVCAR-5 ovarian; 109% in the experiment on OVCAR-4 ovarian; 103% in the experiment with SK-OV-3 ovarian. Besides, the growth with IGROV1 ovarian was 99%; in the experiment with OVCAR-3 ovarian, 105%; with HS 578T breast it was 101%; in the experiment with NCI/ADR-RES ovarian, 81.3%.
Turning to `Cc1csc(NC(c2ccccc2)c2c(C)nc3ccccn23)n1` (stereo not given), the growth with SR leukemia is 94.9%; with RPMI-8226 leukemia it was 79.2%; in the experiment with OVCAR-8 ovarian it was 102%; in the experiment with OVCAR-5 ovarian, 101%; in the experiment with OVCAR-4 ovarian, 104%; with SK-OV-3 ovarian it was 97.3%. The growth with IGROV1 ovarian was 108%; with OVCAR-3 ovarian it was 110%; in the experiment on HS 578T breast, 95.5%; with NCI/ADR-RES ovarian, 99%.
Turning to `COc1ccc(C(=O)N2NC(=O)/C(=C/c3ccccc3F)N=C2c2ccccc2)cc1`, the growth is 104% with SR leukemia; 119% in the experiment on RPMI-8226 leukemia; 101% in the experiment on OVCAR-8 ovarian; 108% with OVCAR-5 ovarian; 106% in the experiment on OVCAR-4 ovarian; 112% in the experiment on SK-OV-3 ovarian. The growth with IGROV1 ovarian was 107%; in the experiment with OVCAR-3 ovarian, 114%; in the experiment on HS 578T breast it was 110%; in the experiment on NCI/ADR-RES ovarian, 105%.
As to `COc1ccc(/C=C2\Oc3cc(OCCCN4CCCC4)ccc3C2=O)c(OC)c1`, the growth is -26.5% (active) with SR leukemia; 66.9% with RPMI-8226 leukemia; 80% in the experiment with OVCAR-8 ovarian; 100% with OVCAR-5 ovarian; 90.3% in the experiment with OVCAR-4 ovarian; 110% in the experiment on SK-OV-3 ovarian. The growth with IGROV1 ovarian was 88.2%; in the experiment with OVCAR-3 ovarian it was 97.4%; in the experiment with HS 578T breast, 94.5%; in the experiment with NCI/ADR-RES ovarian, 91%.
With `COc1cccc(/C=C2\Oc3cc(OCCCN4CCCC4)ccc3C2=O)c1OC`, the growth was 70.8% in the experiment on SR leukemia; 88.6% in the experiment with RPMI-8226 leukemia; 94% in the experiment on OVCAR-8 ovarian; 94.9% with OVCAR-5 ovarian; 99.9% with OVCAR-4 ovarian; 110% with SK-OV-3 ovarian. In addition, the growth was 96.1% in the experiment with IGROV1 ovarian, 99% in the experiment with OVCAR-3 ovarian, 93.9% in the experiment with HS 578T breast and 97.3% in the experiment with NCI/ADR-RES ovarian.
Turning to `CC(C)(C)n1cc(-c2ccnc(NCCNS(=O)(=O)c3ccc(Cl)cc3)c2)c(-c2cccc(O)c2)n1`, the growth in the experiment on SR leukemia is 24.9%; in the experiment on RPMI-8226 leukemia, 23.8%; in the experiment on OVCAR-8 ovarian, 65.1%; with OVCAR-5 ovarian, 80.9%; with OVCAR-4 ovarian, 53.5%; with SK-OV-3 ovarian, 90.4%. Further, the growth in the experiment on IGROV1 ovarian is 79.1%; in the experiment on OVCAR-3 ovarian, 72.5%; in the experiment with HS 578T breast, 66%; with NCI/ADR-RES ovarian, 68.2%.
`COc1cc2c(cc1OCCCN1CCN(CCCn3c4ccccc4c4ccccc43)CC1)N=C[C@@H]1CCCN1C2=O`: the growth is -34.7% (active) with SR leukemia; -57.4% (active) in the experiment with RPMI-8226 leukemia; -6.46% (active) in the experiment with OVCAR-8 ovarian; 3.88% (active) in the experiment on OVCAR-5 ovarian; -39.5% (active) in the experiment with OVCAR-4 ovarian; -80.5% (active) with SK-OV-3 ovarian. Further, the growth was -64.6% (active) in the experiment with IGROV1 ovarian, -91.1% (active) in the experiment with OVCAR-3 ovarian, -54.5% (active) with HS 578T breast and 1.66% (active) in the experiment on NCI/ADR-RES ovarian.
As for `O=C(CN1CCN(c2cc3c(cc2F)c(=O)c(C(=O)N/N=C/c2ccccc2O)cn3C2CC2)CC1)N/N=C\c1ccccc1O`, the growth in the experiment on SR leukemia was 14.6%; in the experiment on RPMI-8226 leukemia it was 25.4%; in the experiment on OVCAR-8 ovarian it was 25.8%; in the experiment on OVCAR-5 ovarian, 39%; with OVCAR-4 ovarian, 19.8%; with SK-OV-3 ovarian, 34.5%. The growth was 21.5% in the experiment with IGROV1 ovarian, 30.7% in the experiment with OVCAR-3 ovarian, 57.4% with HS 578T breast and 23.6% in the experiment with NCI/ADR-RES ovarian.

The values are drawn from PubChem BioAssay (NCI).
